Inconclusive results are not listed. A call without a number means that no potency is given here. Active and inactive are the calls of the source. Calls come from the whole dose curve; as a rule, active = well fitted inhibition curve with a large enough effect in the repeat runs; inconclusive = weak or mixed curves; inactive = no such curve, though single readings can be large or run the other way.

The nature of this assay: qHTS assay to identify small molecule antagonists of the thyroid receptor (TR) signaling pathway (AID 743065). Note: nearly all actives have a fitted effect of over 55% in size. The conditions noted are these: GH3.TRE-Luc, T3-stimulated luciferase inhibition, 23.5 h; series mostly up to 70.3 µM. The source says: U.S. Tox21 Program National Center for Advancing Translational Sciences [NCATS] NIH Chemical Genomics Center [NCGC] U.S. Environmental Protection Agency [EPA] National Institutes of Environmental Health Sciences [NIEHS] National Toxicology Program [NTP] U.S. Food and Drug Administration [FDA] Tox21 Assay Overview: Thyroid receptor (TR), a nuclear hormone receptor, plays an important role in development, proliferation, differentiation, metabolism, brain function, and cardiovascular system. […] To profile the Tox21 10K compound library in TR signaling, a cell-based GH3-TRE-Luc assay (GH3.TRE-Luc cell line, developed by the laboratory of Dr. Albertinka J. Murk, Wageningen University) was used to measure the inhibition of TR. GH3 (rat pituitary tumor) cells stably expressing a TR activity sensor consisting of two TR response elements and a luciferase reporter gene.
Tox21 Assay Protocol Summary: GH3.TRE-Luc cells were dispensed at 1500 cells/4 uL/well into 1536-well white solid bottom plates using a Multidrop Combi dispenser (Thermo Fisher Scientific Inc., Waltham, MA). After the assay plates were incubated at 37 C for 4 hours, 23 nL of library compound or DMSO controls was transferred to the assay plates by a pintool station (Kalypsys, San Diego, CA), followed by addition of 1 ul of T3 (1 nM, final concentration in the wells) to stimulate TR transactivation. The assay plates were incubated at 37 C for 23.5 h, and then 1 uL of CellTiter-Fluor reagent (Promega, Madision, WI) of measuring cytotoxicity was added to each well using a Bioraptr Flying Reagent Dispenser (FRD) workstation (Beckman Coulter, Indianapolis, IN, USA). The plates were incubated at 37 C and 5% CO2 for additional 30 min, and fluorescence intensity was measured by a ViewLux plate reader (PerkinElmer, Shelton, CT). For measuring luciferase reporter gene activity, 4 uL of ONE-Glo Luciferase Assay reagent (Promega) was added to each well using a Bioraptr FRD (Beckman Coulter), followed by 30 min incubation at room temperature. The luminescence intensity of plates was recorded by a ViewLux plate reader (PerkinElmer, Shelton, CT).
On the technique in general: In qHTS, concentration-response curves come from the screen itself.
Consider `Nc1ccc(/C=C/c2ccc(N)cc2S(=O)(=O)O)c(S(=O)(=O)O)c1`, for which the Potency entry is “inactive”.

`CC(C)C(=O)c1ccccc1`: the Potency result was “inactive”.

On to `Cn1c(=O)c2c(ncn2CC2OCCO2)n(C)c1=O`, for which the Potency entry was “inactive”.

Turning to `O=C1OC(=O)c2ccccc21`, the Potency entry is “inactive”.

On to `COC(=O)CCC(=O)O`, for which the Potency result was “inactive”.

Regarding `C=C[Si](C)(C)O[Si](C)(C)C=C`, the Potency entry was “inactive”.

With `C=C[C@@H](C)CCC=C(C)C`, the Potency result is “inactive”.

For `CC(=O)c1ccc(OCC(=O)N2CCCCC2)cc1`, the Potency result was “inactive”.

As to `CCCCCCCCCCCCCC(=O)OC`, the Potency entry was “inactive”.

For `CC(Cl)COP(=O)(OCC(C)Cl)OCC(C)Cl` (stereo not given), the Potency entry is “inactive”.

For the compound `CCC(=O)c1ccc(O)cc1`, the Potency result is “inactive”.

For the compound `O=C1OC(=O)c2cc(Oc3ccc4c(c3)C(=O)OC4=O)ccc21`, the Potency entry is “inactive”.

In the case of `CC(=O)Nc1ncc([N+](=O)[O-])s1`, the Potency entry was “inactive”.

On to `CNC(=O)C(c1ccccc1)c1ccccc1`, for which the Potency result was “inactive”.

Take `CC(=O)OCC(=O)[C@@]1(O)[C@H](OC(C)=O)C[C@H]2[C@@H]3CCC4=CC(=O)C=C[C@]4(C)[C@@]3(F)[C@@H](O)C[C@@]21C`: the Potency result was “inactive”.

On to `COc1cc([N+](=O)[O-])ccc1N`, for which the Potency entry is “inactive”.

With `CNCc1ccccc1`, the Potency entry was “inactive”.

As for `CCCCOC(=O)[C@@H](C)Oc1ccc(Oc2ccc(C(F)(F)F)cn2)cc1`, the Potency entry is “inactive”.

As to `O=C(O)c1ccccc1C(=O)OCc1ccccc1`, the Potency result was “inactive”.

On to `CC(C)=CC(C)(C)C`, for which the Potency result was “inactive”.

Take `CCCCCCCCCOCC1CO1` (stereo not given): the Potency result is “inactive”.

On to `NC(Cc1c[nH]c2ccccc12)C(=O)O` (stereo not given), for which the Potency entry is “inactive”.

As to `Cc1cc(C)cc([N+](=O)[O-])c1`, the Potency result was “inactive”.

Consider `O=C1NC2NC(=O)NC2N1` (stereo not given), for which the Potency entry was “inactive”.

Consider `O=C(COCCOCCOCC(=O)Nc1c(I)cc(I)c(C(=O)O)c1I)Nc1c(I)cc(I)c(C(=O)O)c1I`, for which the Potency entry was “inactive”.

For the compound `CN[C@@H]1[C@H](O)[C@H](NC)[C@H]2O[C@@]3(O)C(=O)C[C@@H](C)O[C@H]3O[C@@H]2[C@H]1O`, the Potency entry is “inactive”.

`CC(C)c1ccccc1O`: the Potency result is “inactive”.

With `COc1cc2c3cc1Oc1cc(ccc1O)C[C@@H]1c4c(cc(OC)c(O)c4Oc4ccc(cc4)C[C@@H]3N(C)CC2)CC[N+]1(C)C`, the Potency result was “inactive”.

Take `CC1CCC(C(C)(C)S)C(=O)C1` (stereo not given): the Potency entry was “inactive”.

`CO[Si](CCCS)(OC)OC`: the Potency entry was “inactive”.

With `COc1cccc2sc(N)nc12`, the Potency result is “inactive”.

On to `CC(C)CCC(=O)CCC(C)C`, for which the Potency result is “inactive”.

Consider `CC1=CC[C@H](CC=O)C1(C)C`, for which the Potency result is “inactive”.

For the compound `CCCCCC(=O)OCC`, the Potency result is “inactive”.

With `OC[C@@H](O)[C@H](O)[C@@H](O)[C@@H](O)CO`, the Potency entry was “inactive”.

As to `Nc1cc(Cl)cc(S(=O)(=O)O)c1O`, the Potency entry was “inactive”.

On to `C[CH2][Ge]([Cl])([CH2]C)[CH2]C`, for which the Potency result is “inactive”.

`CCCCC(CC)C(=O)OC(C)C` (stereo not given): the Potency result is “inactive”.

Consider `Cc1cccc(Nc2ccncc2S(=O)(=O)NC(=O)NC(C)C)c1`, for which the Potency result is “inactive”.

Take `C[Si]1(C)N[Si](C)(C)N[Si](C)(C)N1`: the Potency entry was “inactive”.

Source of the values: PubChem BioAssay (Tox21).
